Screens deposited in PubChem by The Scripps Research Institute Molecular Screening Center.
ZTA counter = blocks Epstein-Barr virus ZTA, an EBNA-1 counter-screen | 0.15% of 320,000 active | AID 2234 | P03206 | inhibition, % at 11 µM | ZTA-DNA binding, fluorescence polarization; in the data active = inhibition above about 33%
Target sequence (P03206 whole entry, looked up): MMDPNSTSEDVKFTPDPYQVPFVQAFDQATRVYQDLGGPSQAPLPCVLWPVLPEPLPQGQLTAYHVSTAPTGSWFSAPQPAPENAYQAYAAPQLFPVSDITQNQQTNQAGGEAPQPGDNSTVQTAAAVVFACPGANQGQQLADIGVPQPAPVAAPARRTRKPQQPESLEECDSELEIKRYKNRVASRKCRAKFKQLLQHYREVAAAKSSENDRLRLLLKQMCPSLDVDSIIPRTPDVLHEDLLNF
PAFAH2 FP inh = PAFAH2 enzyme inhibitors, primary screen, biochemical, fluorescence polarization, human; recombinant PAFAH2, FP-rhodamine activity probe; AID 492956, 2010; inhibition, % at 3.39 µM; Platelet-activating factor acetylhydrolase 2, cytoplasmic (Homo sapiens), Q99487; 0.99% of 340,000 active;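 active = inhibition above the mean over all tested compounds plus 3 SD, cut at about 30% in these data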;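 note: inhibitors block probe labeling of enzyme so polarization drops; 0% = enzyme with DMSO and 100% = wells lacking PAFAH2 protein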
PAFAH1B3 FP inh = PAFAH1B3 enzyme inhibitors, primary screen, biochemical, fluorescence polarization, human; Platelet-activating factor acetylhydrolase IB subunit alpha1 (Homo sapiens), Q15102; recombinant PAFAH1B3, FP-rhodamine probe; AID 492972, 2010; inhibition, % at 3.39 µM; 0.28% of 340,000 active;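 active = inhibition above the screen-wide average of all tested compounds plus 3 SD, cut at about 25% in these data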;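 note: 0% = enzyme with DMSO only and 100% = wells lacking PAFAH1B3 protein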
EBNA-1 inhibitor = EBNA-1 DNA-binding inhibitors, primary screen, biochemical, fluorescence polarization; inhibition, % at 14.8 µM; 0.34% of 300,000 active; AID 1950, 2009; in the data active = inhibition above about 28%
pPAFAH inh = pPAFAH enzyme inhibitors, primary screen, biochemical, fluorescence polarization, human. Platelet-activating factor acetylhydrolase (Homo sapiens), Q13093. 1.5% of 330,000 active. recombinant pPAFAH, FP-rhodamine probe fluorescence polarization. inhibition, % at 3.39 µM;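 active = inhibition above the mean inhibition across the screen plus 3 SD, cut at about 25% in these data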;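 note: inhibitors block binding of the rhodamine activity-based probe so polarization drops; 0% = enzyme with DMSO and 100% = wells lacking pPAFAH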
PAFAH1B2 FP inh = PAFAH1B2 enzyme inhibitors, primary screen, biochemical, fluorescence polarization, human; Platelet-activating factor acetylhydrolase IB subunit alpha2 (Homo sapiens), P68402; recombinant PAFAH1B2, FP-rhodamine activity probe; inhibition, % at 3.39 µM; 1.2% of 340,000 active;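 active = inhibition above the mean of all tested compounds plus 3 SD, cut at about 24% in these data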;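 note: 0% = enzyme with DMSO and 100% = wells lacking PAFAH1B2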
Target sequence (P68402 whole entry, looked up): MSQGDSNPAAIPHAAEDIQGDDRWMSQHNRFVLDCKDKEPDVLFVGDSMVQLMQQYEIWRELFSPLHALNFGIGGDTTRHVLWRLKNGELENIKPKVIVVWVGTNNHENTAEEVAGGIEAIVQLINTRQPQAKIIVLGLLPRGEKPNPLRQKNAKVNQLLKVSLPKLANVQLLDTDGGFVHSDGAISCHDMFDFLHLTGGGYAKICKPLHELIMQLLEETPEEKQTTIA
pPAFAH confirm = pPAFAH (PLA2G7) enzyme inhibitors, confirmation, biochemical, fluorescence polarization, human; shares compounds with pPAFAH inh; recombinant pPAFAH, FP-Rh probe fluorescence polarization; inhibition, % at 3.39 µM; 72% of 2,300 active;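 active = mean inhibition of the triplicate above the hit cutoff set for the earlier primary screen, cut at about 25% in these data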;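 note: 0% = enzyme with DMSO and 100% = wells lacking pPAFAH enzyme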
The depositor's hits bear a star; x = no result shown. Compounds with a hit are over-represented: about 2.9% of the library has one in this group of screens.

SMILES | ZTA counter | PAFAH2 FP inh | PAFAH1B3 FP inh | EBNA-1 inhibitor | pPAFAH inh | PAFAH1B2 FP inh | pPAFAH confirm
C=CCn1c(SC(C)C(=O)Nc2ccc(F)c(F)c2F)nnc1C1CC1 (centres undefined) | 0 | 0 | -7 | 2 | 35* | 0 | 2
CCOC(=O)C1=C(C)NC(SCc2cc(=O)[nH][nH]2)=C(C#N)C1c1cccs1 (centres undefined) | 19 | -2 | 0 | 11 | 47* | 4 | 13
Cc1nc2cc(C(=O)OCC(=O)NC3CCS(=O)(=O)C3)ccc2n1-c1ccccc1 (centres undefined) | -6 | -5 | 2 | 3 | 9 | 4 | x
Cc1cc(=O)oc(C)c1C(=O)Nc1cccc(F)c1 | -7 | -2 | 1 | 1 | -3 | 2 | x
O=C(Nc1ccc(-c2csc(Nc3ccc(Cl)cc3)n2)cc1)c1cccc(C(F)(F)F)c1 | -5 | x | x | 5 | 44* | x | 24
CCCCCCCc1nn2c(=O)cc(O)nc2s1 | 12 | -3 | 2 | 11 | 47* | 9 | 10
O=C(c1ccc(OC2CCN(C/C=C/c3ccc(F)cc3)CC2)cc1)N1CCCC1 | 9 | 1 | 2 | 0 | 10 | 0 | x
N#C/C(=C\c1ccc([N+](=O)[O-])o1)C(=O)Nc1ccc(F)cc1 | 79* | 9 | 7 | 37* | 44* | 1 | 24
CC1=C(C(=O)OCc2ccccc2)C(c2ccc(-c3ccccc3)cc2)NC(=O)N1CCCCCC(=O)O (centres undefined) | 13 | 11 | 4 | 5 | 46* | 4 | 41*
NNC(=O)c1cc2ccccc2cc1O | -25 | -4 | 10 | 4 | 43* | 5 | 1
Nc1nc(SCc2ccccc2)n[nH]1 | 4 | 0 | -4 | -5 | 47* | 2 | 1
COc1cccc2c1NC(C(=O)O)C1CC=CC21 (centres undefined) | 38* | 48* | 24 | 20 | 57* | 30* | 11
CCCCC/C=C\C/C=C\C/C=C\CCCCC(=O)O | 14 | 10 | 4 | 0 | 38* | -1 | 17
OCCN1CCN(CCCN2c3ccccc3Sc3ccc(Cl)cc32)CC1 | -4 | 3 | -3 | 0 | 39* | 0 | 33*
O=C1CC(N(O)c2ccccc2)C(=O)N1c1cc(Cl)cc(Cl)c1 (centres undefined) | -1 | -4 | 6 | 3 | 51* | 7 | 8
Oc1ccc(/C=N/Nc2ccc(Cl)nn2)c(O)c1O | -9 | 29 | 16 | 2 | 57* | 1 | 12
Cc1occc1C(=O)NC(C)C12CC3CC(CC(C3)C1)C2 (centres undefined) | -3 | 3 | -3 | -16 | 0 | 22 | x
O=C(COc1ccc(Br)cc1)Nc1ccccc1N1CCCC1 | 13 | 16 | -3 | 10 | 59* | 15 | 8
CCc1ccc2nc(N(CCN(C)C)C(=O)c3ccc4ncsc4c3)sc2c1 | -11 | -3 | 9 | 6 | 5 | 6 | x
CN1C(=O)N(C)C2(c3ccccc3)Nn3c(s/c(=C/c4ccccc4F)c3=O)=NC12c1ccccc1 (centres undefined) | 15 | x | x | 4 | 2 | x | x
O=C(O)/C=C/C(O)c1ccc(Cl)cc1 (centres undefined) | -26 | 6 | -4 | 1 | 0 | -3 | x
Oc1c(Cl)cc(Cl)cc1/C=C/c1ccc2cccc(O)c2n1 | 1 | 14 | 11 | -23 | 51* | 1 | 49*
CC(C)C(=O)Nc1cccc(-c2nc3ccccc3c(=O)o2)c1 | 10 | 13 | 5 | -3 | -4 | -5 | x
O=C(CSc1nc2nn(-c3ccccc3)c(=O)c-2c2n1CCCCC2)c1ccc(O)c(O)c1 | -13 | 85* | 29* | x | 71* | 9 | 86*
CC(CNC(=O)CN1C(=O)COc2ccc(S(=O)(=O)N3CCCCC3)cc21)c1ccccc1 (centres undefined) | -5 | 2 | 4 | -22 | -2 | 20 | x
SMILES | ZTA counter | PAFAH2 FP inh | PAFAH1B3 FP inh | EBNA-1 inhibitor | pPAFAH inh | PAFAH1B2 FP inh | pPAFAH confirm
COc1ccc(-c2csc(NC(=O)c3ccc(C(C)(C)C)cc3)c2C(=O)O)cc1 | 8 | x | x | -2 | 37* | x | 41*
O=C(O)CCCCCNC(=O)Cn1nnc2ccccc2c1=O | -1 | -7 | 7 | -2 | -5 | -2 | x
Cc1cc(N(C)C(=O)c2ccc3c(c2)S(=O)(=O)c2cc(Cl)ccc2C3=O)c(C(F)(F)F)o1 | x | 7 | 10 | x | 3 | 10 | x
CC(C)c1ccc(NC(=O)CCN2C(=O)[C@@H]3Cc4ccccc4CN3C2=O)cc1 | 8 | 6 | 7 | -2 | 1 | 19 | x
COc1ccc(N2C3=C(CC4=C2CCCC4=O)C(=O)CCC3)cc1 | -3 | 14 | 14 | -1 | 44* | 3 | 7
O=C(O)c1ccc(-n2cccc2/C=N\NC(=O)c2cc3cc(Br)ccc3o2)cc1 | 18 | 26 | 12 | 9 | 48* | 3 | 25*
CC(=O)c1cccc(NC(=O)c2nc(-c3ccccc3)oc2C)c1 | 8 | 5 | -1 | -11 | 0 | 0 | x
O=C(OCC(=O)N1CCN(C(=O)c2ccco2)CC1)c1cc(S(=O)(=O)Nc2ccc(Cl)cc2)ccc1O | 10 | 13 | 4 | 4 | 62* | 33* | 68*
CCN(c1ccccc1)S(=O)(=O)c1ccc(C(=O)NCc2ccco2)cc1 | x | 9 | 15 | x | 5 | 8 | x
COc1cccc(/C=C/C(=O)OCC(=O)NCC2CCCO2)c1 (centres undefined) | 2 | 13 | -2 | 1 | 0 | -1 | x
C/C(=N\NC(=O)c1cc(O)ccc1O)c1cccc(NC(=O)c2ccc(Cl)cc2)c1 | 0 | 9 | 18 | 4 | 46* | 10 | 21
Cc1cc(NC(=O)CSc2nc(-c3ccccc3)cs2)no1 | 0 | 6 | 9 | -5 | -2 | 4 | x
CCOc1ccc(NC(=S)NC(=O)/C=C/c2ccc(C)cc2)c([N+](=O)[O-])c1 | 2 | -9 | -21 | -2 | 38* | -2 | -2
COc1cc2cc3c(N)c(C(=O)Nc4sc(C)c(C)c4C#N)sc3nc2cc1OC | 6 | 23 | 14 | 4 | 52* | 7 | 14
CCOC(=O)c1c(S(=O)(=O)NCC(=O)Nc2cccc(C)c2)c(C)n(C)c1C | -7 | 3 | 2 | -4 | 0 | 2 | x
Cc1c(C(=O)N(C)C(C)c2ccccn2)oc2c(F)cccc12 (centres undefined) | -7 | 4 | 5 | -13 | -2 | 6 | x
COc1ccc(C2Cc3ccccc3C(=O)O2)cc1 (centres undefined) | 7 | 1 | 1 | 7 | 4 | 3 | x
O=C(COC(=O)c1ccccc1)NC(=O)NC1CCCC1 | x | 23 | 4 | x | x | 3 | x
